Measured values taken from PubChem BioAssay (Tox21).
Results filed as inconclusive are left out. The source made the active and inactive calls. Calls come from the whole dose curve; as a rule, active = well fitted curve in the direction sought with a large enough effect in the repeat runs; inconclusive = weak or mixed curves; inactive = no such curve, though single readings can be large; an effect the other way counts as inactive or inconclusive.

Assays:
[1] = qHTS RealTime-Glo MT Cell Viability Assay in HEK293 cells - 16 hour (AID 1224872); note: top concentration of the series differs between compounds; nearly all actives have a fitted effect of over 50% in size
How it was run: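 Homogeneous bioluminescent viability format in HEK293 cells (600 cells/well). Following 5 h at 37 C/5% CO2, 23 nL compound was pintooled; the signal was measured repeatedly during 40 h incubation.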

[2] = qHTS RealTime-Glo MT Cell Viability Assay in HepG2 cells - 8 hour (AID 1224873); note: nearly all actives have a fitted effect of over 55% in size
How it was run: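 Real-time viability: cells seeded at 600 per well together with NanoLuc and cell-permeant prosubstrate, compounds added after 5 h incubation. Luminescence tracked at 0, 8, 16, 24, 32 and 40 h of exposure.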

[3] = qHTS RealTime-Glo MT Cell Viability Assay in HEK293 cells - 40 hour (AID 1224874); details: RealTime-Glo luminescence; max response: hits give low values; note: nearly all actives have a fitted effect of over 50% in size
How it was run: (§1)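 Viable HEK293 cells reduce a cell-permeant prosubstrate; the product diffuses out and is consumed by NanoLuc in the medium to give light. Compounds went in after a 5 h incubation and plates were read over the treatment course.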

[4] = A CellTox Green Cytotoxicity Assay to monitor cytotoxicity in HEK293 cells - 24 hour (AID 1224875); note: series mostly up to about 77 µM; nearly all actives have a fitted effect of over 45% in size
How it was run: (§2)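 Fluorescence intensity, read at 0, 8, 16, 24, 32 and 40 h of compound treatment, reflected dye binding to DNA of dead HEK293 cells; compounds (23 nL, DMSO) were added 5 h after plating cells with reagent.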

[5] = A CellTox Green Cytotoxicity Assay to monitor cytotoxicity in HepG2 cells - 16 hour (AID 1224876); note: nearly all actives have a fitted effect of over 45% in size
How it was run: (§3)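 Using 1536-well format, dye-containing HepG2 suspension was seeded, allowed 5 h at 37 C/5% CO2, dosed by pintool with compounds, positive and negative controls, and imaged for fluorescence across 40 h.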

[6] = qHTS RealTime-Glo MT Cell Viability Assay in HepG2 cells - 32 hour (AID 1224877); note: nearly all actives have a fitted effect of over 55% in size
How it was run: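 Cell number in HepG2 cultures estimated from NanoLuc luminescence generated by metabolic reduction of a prosubstrate by living cells. The homogeneous, nonlytic format allowed repeated reads at 0, 8, 16, 24, 32 and 40 h of compound exposure.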

[7] = A CellTox Green Cytotoxicity Assay to monitor cytotoxicity in HepG2 cells - 24 hour (AID 1224878); note: nearly all actives have a fitted effect of over 45% in size
How it was run: as §3

[8] = A CellTox Green Cytotoxicity Assay to monitor cytotoxicity in HepG2 cells - 40 hour (AID 1224879); note: nearly all actives have a fitted effect of over 40% in size
How it was run: as §3

[9] = qHTS RealTime-Glo MT Cell Viability Assay in HEK293 cells - 0 hour (AID 1224880); note: top concentration of the series differs between compounds; nearly all actives have a fitted effect of over 45% in size
How it was run: as §1

[10] = A CellTox Green Cytotoxicity Assay to monitor cytotoxicity in HEK293 cells - 32 hour (AID 1224881); note: nearly all actives have a fitted effect of over 40% in size
How it was run: as §2
% is set by controls: 0 for no effect and ±100 for the full control effect.

O=C(O)c1cccc(Cl)c1
inactive: Potency [1] | Potency [2] | max response [3] 4.06% | Potency [4] | Potency [5] | Potency [6] | Potency [7] | Potency [8] | outcome [9] | Potency [10]

CCN(CC)c1nc(C)cc(OP(=S)(OC)OC)n1
inactive: Potency [1] | Potency [2] | max response [3] 2.28% | Potency [4] | Potency [5] | Potency [6] | Potency [7] | Potency [8] | outcome [9] | Potency [10]

CS(=O)(=O)c1cc(C(F)(F)F)ccc1C(=O)c1cnoc1C1CC1
inactive: Potency [1] | Potency [2] | max response [3] -3.5% | Potency [4] | Potency [5] | Potency [6] | Potency [7] | Potency [8] | outcome [9] | Potency [10]

CCCCOP(=O)(O)OCCCC
inactive: Potency [1] | Potency [2] | max response [3] 0.827% | Potency [4] | Potency [5] | Potency [6] | Potency [7] | Potency [8] | outcome [9] | Potency [10]

CCOP(=S)(Oc1cnc(C(C)(C)C)nc1)OC(C)C (stereo unspecified)
inactive: Potency [1] | Potency [2] | max response [3] -10.5% | Potency [4] | Potency [5] | Potency [6] | Potency [7] | Potency [8] | outcome [9]

ClC(Cl)Br
inactive: Potency [1] | Potency [2] | max response [3] 8.21% | Potency [4] | Potency [5] | Potency [6] | Potency [7] | Potency [8] | outcome [9] | Potency [10]

CCCCN(CCCCO)N=O
inactive: Potency [1] | Potency [2] | max response [3] 3.79% | Potency [4] | Potency [5] | Potency [6] | Potency [7] | Potency [8] | outcome [9] | Potency [10]

Clc1cccc(N2CCNCC2)c1
inactive: Potency [1] | Potency [2] | max response [3] 8.54% | Potency [4] | Potency [5] | Potency [6] | Potency [7] | Potency [8] | outcome [9] | Potency [10]

O=[N+]([O-])c1ccc2c3c(cccc13)CC2
inactive: Potency [1] | Potency [2] | max response [3] 1.98% | Potency [4] | Potency [5] | Potency [6] | Potency [7] | Potency [8] | outcome [9] | Potency [10]

CNC(=O)Oc1c(C(C)(C)C)cc(C)cc1C(C)(C)C
inactive: Potency [1] | Potency [2] | max response [3] -2.73% | Potency [4] | Potency [5] | Potency [6] | Potency [7] | Potency [8] | outcome [9]

CC1CCC(=O)O1 (stereo unspecified)
inactive: Potency [1] | Potency [2] | max response [3] -22.6% | Potency [4] | Potency [5] | Potency [6] | Potency [7] | Potency [8] | outcome [9] | Potency [10]

C#CCN1C(=O)COc2cc(F)c(N3C(=O)C4=C(CCCC4)C3=O)cc21
inactive: Potency [1] | Potency [2] | max response [3] 2.01% | Potency [4] | Potency [5] | Potency [6] | Potency [7] | Potency [8] | outcome [9] | Potency [10]

CCOP(=S)(OCC)SCSP(=S)(OCC)OCC
inactive: Potency [1] | Potency [2] | max response [3] 7.42% | Potency [4] | Potency [5] | Potency [6] | Potency [7] | Potency [8] | outcome [9] | Potency [10]

Nc1cc2c3c(c1)C(c1ccccc1)=N[C@@H](NC(=O)c1cccnc1)C(=O)N3CC2
inactive: Potency [1] | Potency [2] | max response [3] -6.57% | Potency [4] | Potency [5] | Potency [6] | Potency [7] | Potency [8] | outcome [9] | Potency [10]

COC(=O)COc1ccc(Cl)cc1Cl
inactive: Potency [1] | Potency [2] | max response [3] 0.13% | Potency [4] | Potency [5] | Potency [6] | Potency [7] | Potency [8] | outcome [9] | Potency [10]

CCS(=O)(=O)CCSP(=O)(OC)OC
inactive: Potency [1] | Potency [2] | max response [3] 10.4% | Potency [4] | Potency [5] | Potency [6] | Potency [7] | Potency [8] | outcome [9] | Potency [10]

CCSC(=O)N(CC)C1CCCCC1
inactive: Potency [1] | Potency [2] | max response [3] -0.642% | Potency [4] | Potency [5] | Potency [6] | Potency [7] | Potency [8] | outcome [9]

OC(c1ccc(F)cc1)(c1cncnc1)c1ccccc1Cl (stereo unspecified)
inactive: Potency [1] | Potency [2] | max response [3] -29.2% | Potency [4] | Potency [5] | Potency [6] | Potency [7] | Potency [8] | outcome [9]

COC(C)(C)C
inactive: Potency [1] | Potency [2] | max response [3] 6.3% | Potency [4] | Potency [5] | Potency [6] | Potency [7] | Potency [8] | outcome [9] | Potency [10]

Cc1cnc[nH]1
inactive: Potency [1] | Potency [2] | max response [3] -2.47% | Potency [4] | Potency [5] | Potency [6] | Potency [7] | Potency [8] | outcome [9] | Potency [10]

O=C(O)C(Br)CBr (stereo unspecified)
inactive: Potency [1] | Potency [2] | max response [3] 26% | Potency [4] | Potency [5] | Potency [6] | Potency [7] | Potency [8] | outcome [9] | Potency [10]

CCOC(=O)/C=C(C)/C=C/C[C@@H](C)CCCC(C)C
inactive: Potency [1] | Potency [2] | max response [3] 8.55% | Potency [4] | Potency [5] | Potency [6] | Potency [7] | Potency [8] | outcome [9] | Potency [10]

ClC(Br)Br
inactive: Potency [1] | Potency [2] | max response [3] 9.83% | Potency [4] | Potency [5] | Potency [6] | Potency [7] | Potency [8] | outcome [9] | Potency [10]

OC(Cn1cncn1)(c1ccc(F)cc1)c1ccccc1F (stereo unspecified)
inactive: Potency [1] | Potency [2] | max response [3] -0.588% | Potency [4] | Potency [5] | Potency [6] | Potency [7] | Potency [8] | outcome [9] | Potency [10]
